AMPAR-TARP mod: modulates AMPAR-stargazin complexes | O88602+P19491 | HEK293 GluA2+stargazin, membrane potential dye (FDSS), glutamate EC50; hits were called plate by plate, in both directions | calls only at 30 µM | 3.5% of 40,000 active | AID 1259245;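 active means any of four per-well response measures lying three or more SD from its plate-wide compound average, in either direction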
GIRK2 act: GIRK2 channel activators by thallium flux | P48051 | activation (% efficacy), % for hits at 37.5 µM | HEK293 GIRK2/NPY4 cells, thallium flux fluorescence | 34,000 tested, under 10 active;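 active means primary screen hit, no activity in plain HEK293 cells, and in GIRK2-only cells above 5% efficacy rising with concentration; inactive means the rest, including fluorescent compounds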;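 further: efficacy is normalized control-subtracted fluorescence 15 s after thallium addition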
Target sequence (P48051 whole entry, looked up): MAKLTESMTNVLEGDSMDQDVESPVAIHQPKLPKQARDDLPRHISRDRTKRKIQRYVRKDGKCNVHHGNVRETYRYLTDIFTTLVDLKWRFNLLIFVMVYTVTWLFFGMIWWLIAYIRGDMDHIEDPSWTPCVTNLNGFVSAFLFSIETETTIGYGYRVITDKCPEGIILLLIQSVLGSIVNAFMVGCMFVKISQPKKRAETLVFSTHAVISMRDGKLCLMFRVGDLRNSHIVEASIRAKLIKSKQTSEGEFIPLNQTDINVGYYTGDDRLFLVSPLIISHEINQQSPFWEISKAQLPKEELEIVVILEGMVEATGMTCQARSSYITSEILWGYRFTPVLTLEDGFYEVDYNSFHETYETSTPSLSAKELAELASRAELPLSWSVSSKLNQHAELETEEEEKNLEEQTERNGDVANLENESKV
Numbers without * were called inactive; i = inactive; nt = no result shown; + = active, no number; [ ] = dose if it differs, or a comment. The entries come from a sample that favours hits as a whole.

SMILES	AMPAR-TARP mod	GIRK2 act
CCOCC(=O)Nn1cnc2c(cnn2C(C)(C)C)c1=O	+	nt
Cc1ccccc1C(=O)NCC(O)(c1ccccc1)C1CC1 (stereo not given)	i	nt
COc1ccccc1CNC(=O)CC1CCCCN1S(=O)(=O)c1ccccc1 (stereo not given)	i	nt
CCCOc1cn(-c2ccc(F)cc2)nc1C(=O)N1CCN(c2ccccc2)CC1	i	i
O=C(NCC(O)c1ccsc1)C1CC1 (stereo not given)	i	i
Cn1nnc2c(N3CCN(CC(=O)NCCc4ccccc4)CC3)ncnc21	i	i
CSc1ccccc1C(=O)NCC1CCN(C(=O)/C=C/c2ccco2)CC1	i	i
Cc1ccc(OCC(O)Cn2c(NCCN3CCOCC3)nc3c2c(=O)[nH]c(=O)n3C)cc1C (stereo not given)	i	nt
CCOCCCNC(=O)C(=O)Nc1c2c(nn1-c1ccc(F)cc1)CS(=O)(=O)C2	i	i
Cc1ccc(CNC(=O)CC2Nc3cc(C)c(C)cc3NC2=O)cc1 (stereo not given)	+	nt
Fc1ccccc1Nc1nc(N2CCOCC2)c2ccccc2n1	+	nt
Cc1cccc(NC(=O)CC2CCCCN2S(=O)(=O)c2cccs2)c1C (stereo not given)	+	i
COc1ccc2sc(=NC(=O)c3cc(C)no3)n(CCSC)c2c1	+	i
O=C(NCCc1ccc(Cl)cc1)C(=O)Nc1cccc(C(F)(F)F)c1	i	nt
CN(C)c1ccc(/C=C2\SC(=S)N(c3ccc(O)cc3)C2=O)cc1	+	nt
COc1ccc(S(=O)(=O)CC(=O)Nc2nc(-c3ccc(Cl)cc3)cs2)cc1	i	i
CCOc1ccc(C(=O)N2CCC3(CC2)NC(=O)NC3=O)cc1OCC	i	i
O=C(CS(=O)(=O)Cc1ccccc1)Nc1nc(-c2ccc3c(c2)OCO3)cs1	i	i
Cn1c(=O)c(C(=O)Nc2ccc(S(N)(=O)=O)cc2)cc2cccnc21	+	i
Cc1csc(NC(=O)c2ccc(S(=O)(=O)NCc3cccs3)o2)n1	i	i
CC(NS(=O)(=O)c1cccc(C(F)(F)F)c1)C(=O)O (stereo not given)	i	nt
O=C(O)c1ccc(/C=C/C(=O)c2ccco2)cc1	+	nt
Cc1cc(C)n(CCC(=O)Nc2cc(Cl)cc(Cl)c2)n1	i	i
COc1ccc(-c2nnc3ccc(OCCNC(=O)Nc4ccc(Cl)cc4)nn23)cc1	i	i
O=C(N1CCOC(c2ccc(C(F)(F)F)cc2)C1)C1(c2cccs2)CCCC1 (stereo not given)	nt	i
SMILES	AMPAR-TARP mod	GIRK2 act
Cc1ccc(Oc2ccc(N(C)C(=O)Cc3ccccc3)cc2)nn1	i	i
O=C(NCCc1ccccc1)C(=O)c1cn(CC(=O)N2CCOCC2)c2ccccc12	+	nt
CC(C)CCN1C(=O)C(C)(C)COc2ccc(NC(=O)c3cc(=O)c4ccccc4o3)cc21	+	i
COCc1nc2ccccc2n1CC(O)COc1ccc(Cl)c(C)c1 (stereo not given)	i	i
Cn1c(=O)c2c(nc(N3CCCCCC3)n2CCCOc2ccccc2)n(C)c1=O	i	i
CCn1nc(C)cc1C(=O)N(CCCN(C)C)c1nc2c(OC)ccc(Cl)c2s1	i	i
CCOc1ccccc1Oc1c(C)oc2c3c(ccc2c1=O)OCN(C1CC1)C3	i	i
O=C(CSc1nc(=O)n(CCO)c2c1CCCC2)N1CCc2ccccc21	i	i
Cc1ccc(S(=O)(=O)NCc2cccnc2)c(C)c1N(C)S(=O)(=O)c1ccc(Cl)cc1	+	i
COc1ccc(OCC(=O)Nc2ccc3c(c2)N(CCC(C)C)C(=O)C(C)(C)CO3)cc1	i	nt
Cc1cc(C)n(-c2cc(C(C)C)nc3c(-c4ccccc4)c(C)nn23)n1	+	i
O=C(NCC(O)(c1cccs1)C1CC1)c1ccco1 (stereo not given)	i	i
CCN(CC)C(=O)Cn1cc(C(=O)C(=O)N2CCN(Cc3ccccc3)CC2)c2ccccc21	i	nt
CCCC(=O)Nc1ccc(S(=O)(=O)N2CCN(c3ccc4nncn4n3)CC2)cc1	+	i
CCCCNC(=O)/C(C#N)=C/N1CCN(/C=C/c2ccccc2)CC1	i	i
Cc1cccc(-n2c(C)c(C)n3c4c(=O)n(CC(=O)OCc5ccccc5)c(=O)n(C)c4nc23)c1	i	nt
Cc1ccc(-c2nnc(NC(=O)c3ccc(S(=O)(=O)N4CCCCC4)cc3)o2)cc1C	i	i
CSc1ccc(CC(=O)Nc2ccc([N+](=O)[O-])cc2)cc1	+	nt
Cc1ccc2nc(-c3ccc(NC(=O)Cc4cc(-c5ccco5)on4)cc3)sc2c1	i	i
CC(C)(C)c1ccc(C(=O)N2CCC3(CC2)CC(=O)c2ccccc2O3)cc1	i	nt
CCOc1ccc(N2C(=O)/C(=C\c3ccc(O)cc3)SC2=S)cc1	+	nt
COc1ccc(Cl)cc1NC(=O)c1cc(S(=O)(=O)N2CCN(c3ccccc3F)CC2)ccc1F	i	nt
COc1ccccc1C1C=C(c2ccc(Cl)cc2)Nc2nc(NS(C)(=O)=O)nn21 (stereo not given)	i	nt
COc1ccccc1OCC(=O)Nc1ccc2c(c1)N(C(=O)C(C)(C)C)CC2	+	i
COc1ccccc1-c1c(C)nn2c(NCCN(C)C)cc(C)nc12	i	i
SMILES	AMPAR-TARP mod	GIRK2 act
COc1ccc(-n2c(C)nc3ccc(NS(=O)(=O)Cc4ccccc4)cc3c2=O)cc1	nt	i
COCCn1nnn(-c2ccc(NC(=O)NCc3cccs3)cc2)c1=O	i	i
O=C(CCCc1ccccc1)NCCn1nc(-c2ccncc2)ccc1=O	nt	i
O=C(c1cccc(S(=O)(=O)N2CCOCC2)c1)N1CCCc2ccccc21	i	nt
CCCc1c(C(=O)Nc2ccccc2F)nnn1-c1ccccc1	i	7.0%*[25 µM]
Cc1ccc(C)c(S(=O)(=O)Nc2ccc(C(=O)NCCc3ccccc3)cc2)c1	i	nt
CCn1nc(C)cc1C(=O)Nc1cc(C)cc(C)c1	i	i
O=C(Nc1ccc2ncsc2c1)c1ccc(C(=O)c2ccccc2)cc1	i	i
COc1ccc(S(=O)(=O)/N=C2/C=C(Nc3cccc(C)c3)C(=O)c3ccccc32)cc1	+	nt
CCOC(=O)N1CCc2c(sc(NC(=O)c3cc(C)n(CC)n3)c2C(N)=O)C1	nt	i
COc1ccc(N2CC(C)Cn3c2nc2c3c(=O)n(C)c(=O)n2C)c(OC)c1 (stereo not given)	i	nt
CS(=O)(=O)N1CCC2(CC1)NC(=O)N(Cc1ccc(Cl)cc1)C2=O	i	i
O=C(NC1CC(=O)N(c2ccccc2)C1)c1ccccc1C(F)(F)F (stereo not given)	i	nt
COC(=O)c1sc2ccccc2c1S(=O)(=O)Nc1cc(Cl)ccc1C	i	nt
Cc1ccc(-c2nn(C)c(=O)c3ccccc23)cc1CNS(C)(=O)=O	i	nt
